From PubChem
Sampled rows, rich in hits. Any-hit rate of the full collection: about 1.3%.
PREPL inhibitor: PREPL enzyme inhibitors, primary screen, biochemical, fluorescence polarization | recombinant PREPL, fluorescence polarization activity-based probe | inhibition, % at 5.96 µM | hit rate 0.68% among 320,000 | AID 2751, 2010; in the data active = inhibition above about 43%;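 note: 0% = enzyme with DMSO and 100% = wells lacking enzyme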
DNA FID counter: compounds displacing fluorescent DNA intercalator, primary screen, artefact control for HCV NS3 helicase inhibitor project, biochemical, FID fluorescence | AID 1845, 2009 | hit rate 0.17% among 290,000 | inhibition, % at 7.9 µM | DNA fluorescent intercalator displacement; in the data active = inhibition above about 37%;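 note: 0% = vehicle and 100% = reference compound; higher means more ethidium bromide displaced from hairpin DNA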
RAD54 inh: inhibitors of human RAD54 branch migration, primary screen, biochemical, fluorescence, single point. DNA repair and recombination protein RAD54-like (Homo sapiens), Q92698. RAD54 Holliday junction branch migration, FAM/BHQ fluorescence. inhibition, % at 10.4 µM. hit rate 0.14% among 360,000. AID 602329, 2012;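 active = mean normalized replicate activity at least 40 and at least half of replicates scoring 40 or more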;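 note: 0% = median of neutral control wells and 100% = median of positive control wells; inhibitors cause a drop in the FAM fluorescence signal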
UBC13 inh: UBC13 polyubiquitin chain formation inhibitors, primary screen, biochemical, TR-FRET, uHTS. Ubiquitin-conjugating enzyme E2 N (Homo sapiens), P61088. inhibition, % at 20 µM. hit rate 0.47% among 330,000; in the data active = inhibition above about 45%, passing the limit was not always enough
MIN6 prolif: inducers of MIN6 beta-cell proliferation, primary screen, ATP luminescence, uHTS; hit rate 0.29% among 330,000; proliferation, % at 10 µM; MIN6 cells proliferation, ATPlite luminescence, 48 h; cells starved in 0.2% serum; 100% = growth in 10% serum;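 active = compounds whose signal lies at least 3.5 SD above the mean of all wells on their plate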;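 note: 0% = DMSO-treated cells in low-serum medium and 100% = 10% serum control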
RAD52 anneal inh: RAD52 DNA annealing inhibitors, primary screen, biochemical, FRET, single point, set 2 | DNA repair protein RAD52 homolog (Homo sapiens), P43351 | recombinant RAD52 DNA annealing, FRET fluorescence | inhibition, % at 18.7 µM | hit rate 0.46% among 360,000;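 active = every replicate showing at least 50% inhibition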
Target sequence (P43351 whole entry, looked up): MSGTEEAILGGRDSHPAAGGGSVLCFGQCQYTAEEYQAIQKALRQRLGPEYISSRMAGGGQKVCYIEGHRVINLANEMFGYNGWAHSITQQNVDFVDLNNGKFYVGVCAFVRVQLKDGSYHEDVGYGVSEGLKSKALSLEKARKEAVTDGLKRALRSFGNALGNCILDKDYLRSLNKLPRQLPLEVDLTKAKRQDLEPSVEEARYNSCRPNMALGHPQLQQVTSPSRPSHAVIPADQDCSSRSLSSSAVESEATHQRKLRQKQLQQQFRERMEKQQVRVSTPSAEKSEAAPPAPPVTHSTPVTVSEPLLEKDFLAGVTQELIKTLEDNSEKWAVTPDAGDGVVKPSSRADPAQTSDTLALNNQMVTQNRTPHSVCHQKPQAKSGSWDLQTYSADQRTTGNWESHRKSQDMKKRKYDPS
DNA binder FP: DNA-binding compounds via dye displacement, dose response, artefact control for RAD52 inhibitor project, biochemical, fluorescence polarization, cherry-pick; shares compounds with RAD52 anneal inh; Salmon sperm DNA/acridine orange FP displacement; AC50, µM; hit rate 8% among 1,000;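 active = fitted half-maximal concentration for signal loss at or below twice the highest dose tested, in every separate run, actives reach about 64 µM in these data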
Numbers without * were called inactive.

C[C@H]1CN([C@@H](C)CO)C(=O)Cc2cc(NS(C)(=O)=O)ccc2O[C@@H]1CN(C)C(=O)Nc1ccc2c(c1)OCO2 was read as RAD54 inh 0 and RAD52 anneal inh 13.
CCOC(=O)c1c(NC(=S)NCc2ccccc2)sc2c1CCN(C(=O)OCC)C2 was read as PREPL inhibitor 14, DNA FID counter -25, RAD54 inh -9, UBC13 inh 9, MIN6 prolif -2 and RAD52 anneal inh -31.
For C[C@@H]1CN([C@@H](C)CO)C(=O)c2cc(C3=CCCCC3)cnc2O[C@@H]1CN(C)C(=O)c1ccccn1 the results were RAD54 inh 0 and RAD52 anneal inh 5.
Screening CN(C)CCN(C)Cc1ccccc1Sc1cccc2ccccc12 returned PREPL inhibitor 28, DNA FID counter 21, RAD54 inh 12, UBC13 inh 36, MIN6 prolif -3, RAD52 anneal inh 52* and DNA binder FP inactive.
CC[n+]1c(C=C2C=C(C)OC(C)=C2)sc2ccccc21 was read as DNA FID counter 6, UBC13 inh -50, MIN6 prolif -5, RAD52 anneal inh 59* and DNA binder FP inactive.
`O=Nc1c(O)[nH]c2ccc(F)cc12` gave PREPL inhibitor 12, DNA FID counter -1, UBC13 inh 6, MIN6 prolif -2 and RAD52 anneal inh -14.
For O=C(Cc1cccnc1)N1CC[C@H]2[C@H](CO)Nc3ccc(C#Cc4cccc(F)c4)cc3[C@H]21 the results were RAD52 anneal inh -25.
Screening CCn1c(Oc2ccccc2C)nc2c1c(=O)n(C)c(=O)n2C returned DNA FID counter -21, RAD54 inh 1, UBC13 inh 2, MIN6 prolif 2 and RAD52 anneal inh 0.
Cc1ccc(-n2nc(C)c3c(C(=O)OCC(=O)N(C)C4CCS(=O)(=O)C4)cc(-c4ccccc4)nc32)cc1 (stereo not given) was read as PREPL inhibitor 8, DNA FID counter -18, UBC13 inh 16 and MIN6 prolif 0.
COCC(=O)N(C)C[C@H]1Oc2cc(-c3ccccc3)ccc2S(=O)(=O)N([C@H](C)CO)C[C@@H]1C was read as RAD54 inh -2 and RAD52 anneal inh 0.
Screening COc1ccc(N)cc1NC(=O)CN1CCCC1 returned PREPL inhibitor 2, DNA FID counter 1, RAD54 inh 43, UBC13 inh -4, MIN6 prolif -2, RAD52 anneal inh 79* and DNA binder FP inactive.
For Cc1cc(N2CCN(C)CC2)nc2ccc(NC(=S)NCCC(C)C)cc12 the results were PREPL inhibitor 8, DNA FID counter 16, RAD54 inh 28, UBC13 inh 15, MIN6 prolif -7, RAD52 anneal inh 61* and DNA binder FP inactive.
Screening COc1ccc2c3c(n(C)c2c1)[C@H](CO)NCC31CCN(CC2CCCC2)CC1 returned RAD52 anneal inh 38.
OC[C@@H]1CN(CCc2ccccc2)C[C@H](n2cnc3c(NCc4ccc(F)cc4)ncnc32)O1 was read as RAD54 inh -4, RAD52 anneal inh 75* and DNA binder FP inactive.
`CCOc1cc2[nH]c(=S)n(Cc3ccc(C(=O)NCCN(CC)CC)cc3)c(=O)c2cc1OCC` gave PREPL inhibitor 27, DNA FID counter 29, RAD54 inh 45, UBC13 inh 25, MIN6 prolif -6, RAD52 anneal inh 53* and DNA binder FP inactive.
O=C(Cc1ccccc1)Nc1nc2ccccc2s1 was read as PREPL inhibitor -8, DNA FID counter -3, RAD54 inh 8, UBC13 inh 9 and MIN6 prolif -2.
